This note sets out measurements from PubChem BioAssay (Tox21).

Values joined by “and” are separate entries in the source; they are usually repeats but may differ in a detail not shown here. Identical values can stand only once. Inconclusive results are not listed. Active and inactive are the calls of the source. The call rests on the fitted dose curve; in most records, active means well fitted inhibition curve with a large enough effect in the repeat runs; inconclusive means weak or mixed curves; inactive means no such curve, though single readings can be large or run the other way.
On the % scale 0 is the no-effect control and ±100 the full control effect; potency means the concentration at half of the fitted maximal effect.

Cytochrome P450 2C19 (Homo sapiens), sequence (P33261 whole entry, looked up): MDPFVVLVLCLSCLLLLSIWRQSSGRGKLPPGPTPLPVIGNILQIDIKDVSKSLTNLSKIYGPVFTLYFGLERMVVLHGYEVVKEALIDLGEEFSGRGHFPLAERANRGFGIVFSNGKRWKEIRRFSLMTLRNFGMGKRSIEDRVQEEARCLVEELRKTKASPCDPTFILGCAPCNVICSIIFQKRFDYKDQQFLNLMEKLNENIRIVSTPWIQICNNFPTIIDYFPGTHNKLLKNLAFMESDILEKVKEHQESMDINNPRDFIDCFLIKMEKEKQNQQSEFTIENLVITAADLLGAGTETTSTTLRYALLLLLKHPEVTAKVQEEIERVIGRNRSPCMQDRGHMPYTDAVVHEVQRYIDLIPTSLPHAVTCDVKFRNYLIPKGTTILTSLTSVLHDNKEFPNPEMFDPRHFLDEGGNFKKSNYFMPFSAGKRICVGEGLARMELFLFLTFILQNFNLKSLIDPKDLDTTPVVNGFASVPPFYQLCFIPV

The test has as its target Cytochrome P450 2C19 (Homo sapiens) (UniProt P33261). Description: Cytochrome P450 Family 2 Subfamily C Member 19 (CYP2C19) small molecule antagonists: luciferase reporter qHTS assay (AID 1671197). Further: nearly all actives have a fitted effect of over 65% in size. Particulars: P450-Glo CYP2C19 enzyme, luciferin luminescence, 1 h; series mostly up to 115 µM; activity change, negative = inhibition: at the top concentration. An excerpt:
National Center for Advancing Translational Sciences [NCATS]
U.S. Environmental Protection Agency [EPA]
National Institutes of Environmental Health Sciences [NIEHS]
National Toxicology Program [NTP]
U.S. Food and Drug Administration [FDA]
Cytochrome P450 (CYP) enzymes are membrane-bound hemeproteins that play a key role in metabolism of drugs and xenobiotics. Evaluation of the effect of chemicals on CYP isozymes is useful to minimize the adverse drug reactions and toxicities in drug development process. Tox21 chemicals were tested for their effect on CYP enzyme activities by using P450-Glo (TM) screening systems (Promega Corporation, Madison, WI). These systems provide a luminescent method containing proluciferin substrates and are converted to luciferin products by CYP isozymes. The luciferin products formed are detected with a luciferin detection reagent, and the amount of light produced is proportional to CYP activity. P450-Glo (TM) CYP2C19 screening system (Catalog. No. V9880) was used to detect the compounds that interfere in CYP2C19 activity. The positive control compound used for CYP2C19 assay is ketoconazole (Sigma-Aldrich, St. Louis, MO).
Tox21 Assay Protocol Summary:
Two ul of enzyme-substrate mix was dispensed into medium binding white/solid 1536-well plates (Greiner Bio-One North America Inc., Monroe, NC) using a BioRaptr Flying Reagent Dispenser (FRD, Beckman Coulter, Brea, CA). Compounds dissolved in DMSO and positive control (ketoconazole) were transferred to the assay plates at 23 nl using a Pintool station (Wako, San Diego, CA). The assay plates were incubated at room temperature for 10 min. Then 2 ul of NADPH regeneration solution was added to each well of the assay plates using an FRD and incubated at 37C for 1 h. The reaction was stopped by adding 4 ul of detection reagent using an FRD and after 20 min incubation at room temperature the luminescence signal was measured using a ViewLux plate reader (Perkin Elmer, Shelton, CT). Data were expressed as relative luminescence units.
(In general: A reporter such as luciferase makes a cellular process visible.)
Consider `Cc1ccc(N(SC(F)(Cl)Cl)S(=O)(=O)N(C)C)cc1`, for which the Potency was 10 µM (active).

In the case of `O=C(Nc1ccccc1-c1ccc(Cl)cc1)c1cccnc1Cl`, the Potency is 3.56 µM (active). Same read-out and setting: with `CC(c1ccccc1)(c1ccc(O)cc1)c1ccc(O)cc1` the figure was 8.94 µM (active). On to `CNC(=O)Oc1cc(C)c(SC)c(C)c1`, for which the Potency is 56.4 µM (active). With `O=S(=O)(C(Cl)(Cl)Cl)C(Cl)(Cl)Cl`, the Potency was 25.2 µM (active). On the same count and under the same terms, then `COc1cc(OC)c(OC)cc1C=O`, with 38.7 µM (active). On the same count and under the same terms, then `Nc1ccc([N+](=O)[O-])cc1`, with 3.56 µM (active).

Take `OC(Cc1ccccc1Cl)(Cn1[nH]cnc1=S)C1(Cl)CC1` (stereo not drawn): the Potency is 1.26 µM (active). Regarding `Clc1ccccc1-c1ccccc1Cl`, the “activity change, negative = inhibition” value was 14.6% (inactive). Regarding `CC1COC(Cn2cncn2)(c2ccc(Oc3ccc(Cl)cc3)cc2Cl)O1` (stereo not drawn), the Potency is 0.0502 µM (active). `O=C(c1ccccc1)C(Cl)Cl`: the “activity change, negative = inhibition” value is -27.6% (inactive). `CCN(CC)C(=O)Cl`: the “activity change, negative = inhibition” value is -10.5% (inactive). `Cc1cc(C)c(C(=O)P(=O)(c2ccccc2)c2ccccc2)c(C)c1`: the Potency is 6.33 µM (active).

In the case of `Cc1cc(C(C)(C)c2ccc(O)c(C)c2)ccc1O`, the Potency is 2.14 µM (active). Still for that read-out and setting: then `CO/C=C(/C(=O)OC)c1ccccc1Oc1cc(Oc2ccccc2C#N)ncn1`, with 2.39 µM (active).

Take `OCC(c1ccc(Cl)cc1)c1ccc(Cl)cc1`: the Potency was 0.0894 µM (active). On the same count and under the same terms, with `O=C1C(I)=CC(=C(c2cc(I)c(O)c(I)c2)c2ccccc2C(=O)O)C=C1I` the figure was 13.8 µM (active). On the same count and under the same terms, with `O=[N+]([O-])c1c(Cl)c(Cl)cc(Cl)c1Cl` the figure was 71 µM (active); with `COc1ccc(C(c2ccc(OC)cc2)C(Cl)(Cl)Cl)cc1`, 0.354 µM (active); with `CN1CSC(=S)N(C)C1`, 35.4 µM (active) and 17.8 µM (active). On the same count and under the same terms, then `Cc1ccc2nc3sc(=O)sc3nc2c1`, with 16.9 µM (active); and `CCOC(=O)C(O)(c1ccc(Cl)cc1)c1ccc(Cl)cc1`, with 453 nM (active) and 317 nM (active); and `ClC(Cl)=C(c1ccc(Cl)cc1)c1ccccc1Cl`, with 6.33 µM (active).
